According to PubChem BioAssay (Tox21):
Records with an inconclusive call do not appear. A number with no mark means an inactive call. Calls follow the shape of the dose curve; as a rule, active = well fitted activation curve with a large enough effect in the signal ratio in the repeat runs (not every such curve was filed as active); inconclusive = weak or mixed curves; inactive = flat fitted curve, though single readings scatter; the % refers to the signal ratio.

Assay: qHTS assay to identify small molecule agonists of the TGF-beta/Smad signaling pathway (AID 1346859)
Conditions: SBE-bla HEK293T, TGF-beta/Smad beta-lactamase reporter, 5 h; series mostly up to 76.8 µM; activation: at the top concentration
Excerpt: U.S. Tox21 Program National Center for Advancing Translational Sciences [NCATS] NIH Chemical Genomics Center [NCGC] U.S. Environmental Protection Agency [EPA] National Institutes of Environmental Health Sciences [NIEHS] National Toxicology Program [NTP] U.S. Food and Drug Administration [FDA] Tox21 Assay Overview: Transforming growth factor beta (TGF-beta) superfamily consists of a large number of structurally related dimeric proteins that act as hormones or local mediators in regulating a wide range of biological functions. This superfamily includes TGF-betas themselves, the bone morphogenetic proteins (BMPs) and the activins. These ligands induce oligomerization of serine/threonine receptor kinases and phosphorylate the cytoplasmic signaling molecules of Smad protein family. CellSensor SBE-bla HEK 293T cell line (Life Technologies, Carlsbad, CA), responsive to TGF-beta was used to screen Tox21 10K compound library for identification of agonists/antagonists of the Smad signaling pathway. This cell line contains a beta-lactamase reporter gene under control of the Smad binding element (SBE) stably integrated into HEK 293T cells.
Tox21 Assay Protocol Summary: SBE-bla HEK 293T cells were dispensed at 4,000/well in 6 uL of assay medium into black wall/clear-bottom 1536-well plates using a Multidrop Combi (ThermoFisher Scientific, Waltham, MA) dispenser. After the assay plates were incubated at 37 C and 5% CO2 for an overnight, 23 nL of compounds dissolved in DMSO, positive controls or DMSO only was transferred to the assay plate by a Pintool station (Kalypsys, San Diego, CA). The assay plates were incubated at 37 C and 5% CO2 for 5 hr. One uL of LiveBLAzer B/G FRET substrate (Life Technologies) was added using a Flying Reagent Dispenser (Aurora Discovery, San Diego, CA) and the plates were incubated at room temperature for 2 hr. Fluorescence intensity (405 nm excitation, 460 nm and 530 nm emissions) was measured using an Envision plate reader (PerkinElmer, Shelton, CT).
% is scaled to controls: 0 for no effect and ±100 for the full control effect.

SMILES	activation
COc1cccc2sc(N)nc12	-2.82%
CC(=O)c1ccc2c(c1)CCCC2	-0.917%
CCCO	-0.865%
Cc1c(C(C)C)c(=O)n(-c2ccccc2)n1C	1.53% [at 35.3 µM]
Cc1ccc2c(c1)c1c3n2CCNC3CCC1 (stereo not given)	0.946% [at 35.3 µM]
CCC1Nc2cc(Cl)c(S(N)(=O)=O)cc2S(=O)(=O)N1 (stereo not given)	0.303% [at 35.3 µM]
CNCc1ccccc1	-0.709% [at 35.3 µM]
NS(=O)(=O)c1cc2c(cc1Cl)NC(C(Cl)Cl)NS2(=O)=O (stereo not given)	0.865% [at 35.3 µM]
O=C1CC[C@H](C(=O)N2CCCCC2)N1	-1.15% [at 35.3 µM]
C1=CCC(c2ccccc2)CC1 (stereo not given)	-0.914%
Nc1ccc(/C=C/c2ccc(N)cc2S(=O)(=O)O)c(S(=O)(=O)O)c1	1.21% [at 0.29 µM]
FC(F)(F)c1ccc(Cl)cc1Cl	1.53%
Cc1cccc(C(=O)O)c1[N+](=O)[O-]	-2.57%
Cc1ccc(C(=O)C(=O)O)cc1C	-2.43% [at 35.3 µM]
CCOc1ccc(NC(=O)OC(C)C)cc1OCC	-0.689%
CCC(CO)CO	1.22%
C=C(C)C(=O)OC	0.497%
CCNC(=O)/C=C/c1cccc(Br)c1	-0.794% [at 35.3 µM]
CC(=O)OC(C)c1ccccc1 (stereo not given)	-0.755%
C=CCOc1c(Br)cc(C(C)(C)c2cc(Br)c(OCC=C)c(Br)c2)cc1Br	0.786% [at 35.3 µM]

SMILES	activation
CCC(C)(CCC(C)C)C(=O)[O-].CCC(C)(CCC(C)C)C(=O)[O-].[Zn+2] (stereo not given)	0.411%
CC(C)CCO	-0.862%
COc1ccc(N=Nc2cc(C)c(N=Nc3ccc(S(=O)(=O)O)cc3)cc2OC)cc1	-5.2%
O=C(CN1CCN(Cc2ccc3c(c2)OCO3)CC1)N1c2ccccc2Sc2ccccc21	0.382% [at 35.3 µM]
Cc1nc2n(c(=O)c1CCN1CCC(C(=O)c3ccc(F)cc3)CC1)CCS2	0.332% [at 35.3 µM]
O=C(O)c1ccc(OCCN2CCCCC2)cc1	-7.99% [at 35.3 µM]
Cc1nc([N+](=O)[O-])cn1-c1ccc([N+](=O)[O-])cc1	-1.66% [at 35.3 µM]
COc1ccc(OC)c(NC(=O)CC(C)=O)c1	-2.52%
Nc1c(NC/C=C\COc2cc(CN3CCCCC3)ccn2)c(=O)c1=O	-0.0935% [at 15.8 µM]
CCCCCCCCOC(C)=O	1.78%
CCCCC(CC)C(=O)OC(C)C (stereo not given)	0.646%
C=CCCCCCCCCCCC	-3.71% [at 6.97 µM]
O=C(Oc1ccccc1C(=O)O)c1ccccc1O	0.447% [at 35.3 µM]
CC(C)COC(=O)CC(C(=O)OCC(C)C)S(=O)(=O)O (stereo not given)	1.85%
O=C1c2ccccc2-c2ccccc21	2.65%
O=C1NC2NC(=O)NC2N1 (stereo not given)	0.0593%
CCCCCCCCCCCCCCCCCCN(C)C	0.156% [at 35.3 µM]
CN=C(NC#N)NCCSCc1csc(N=C(N)N)n1	-2.44% [at 35.3 µM]
COCCOCCOCCOC	1.34%
NC(=O)NC(=O)Cc1ccccc1	0.314% [at 35.3 µM]
